Legend:
[1] = target: T1, Aspartate--tRNA(Asp/Asn) ligase (Mycobacterium tuberculosis (strain ATCC 25618 / H37Rv)) (UniProt P9WFW3); experiment: Assay for Asp RNA synthetase-1 from Mycobacterium tuberculosis; format: functional; parameters: scale not given: direction of the effect not stated beside the values; settings: 30 µM; note: in the data most compounds retested in dose-response had high values
T1 sequence (whole entry): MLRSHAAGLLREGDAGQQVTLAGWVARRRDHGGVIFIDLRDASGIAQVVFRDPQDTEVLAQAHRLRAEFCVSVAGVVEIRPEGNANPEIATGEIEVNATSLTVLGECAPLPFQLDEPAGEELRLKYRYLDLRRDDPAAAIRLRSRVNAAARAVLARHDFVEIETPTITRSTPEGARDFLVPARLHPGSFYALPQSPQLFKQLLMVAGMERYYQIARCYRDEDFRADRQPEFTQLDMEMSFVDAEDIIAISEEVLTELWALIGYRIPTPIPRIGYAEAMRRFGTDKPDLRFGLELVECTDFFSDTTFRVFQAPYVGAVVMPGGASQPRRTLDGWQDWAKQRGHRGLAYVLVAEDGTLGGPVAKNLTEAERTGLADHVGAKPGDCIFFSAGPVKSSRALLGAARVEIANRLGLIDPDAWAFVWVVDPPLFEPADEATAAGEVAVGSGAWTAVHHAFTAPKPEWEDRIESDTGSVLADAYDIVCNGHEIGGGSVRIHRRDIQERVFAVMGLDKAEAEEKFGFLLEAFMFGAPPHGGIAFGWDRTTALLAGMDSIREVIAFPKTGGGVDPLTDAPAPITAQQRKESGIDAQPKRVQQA

[2] = target: Shiga toxin 2 (Escherichia coli O157:H7) (UniProt P09385+P09386); experiment: E. coli 0.157:H7 Shiga Toxin SOP - stx2 screening assay; format: functional; parameters: scale not given: direction of the effect not stated beside the values; settings: 30 µM

Row | SMILES | Percent Effect [1] [%] | Percent Effect [2] [%]
1 | Cn1cc(CC2CCN(C(=O)NCc3cn4ccsc4n3)C2)cn1 (stereo not drawn) | -4.64 | -8.11
2 | Cc1cc(CN(C)C(=O)NC(C)c2nncn2C)no1 (stereo not drawn) | -3.43 | 6.65
3 | COc1ccc(CCN2CCC(N3CCN(C)C3=O)CC2)cc1 | -1.97 | 0.371
4 | CC(Oc1ccccc1C(F)(F)F)C(=O)NS(=O)(=O)C(C)C (stereo not drawn) | -4.49 | 4.69
5 | Cc1cccc(CNC2CCCc3c2cnn3C)c1 (stereo not drawn) | 0.855 | -9.23
6 | Cn1cccc1CCC(=O)N1CCC2(CC1)c1ccccc1CC2O (stereo not drawn) | 2.11 | -22.3
7 | COC[C@@]12CCO[C@@H]1CCN(C(=O)Cc1ccccc1F)C2 | -2.8 | -1.69
8 | O=C(Cn1ccnc1)N1C[C@@H]2CC[C@H](Oc3ccccc3Cl)[C@@H]2C1 | -0.551 | 13.9
9 | COCc1cccc(C(=O)N2CCCCC2c2nccs2)c1 (stereo not drawn) | -3.8 | 18.2
10 | Cc1cnn(CC2CCCN2C(=O)c2cccc(-n3cnnn3)c2)c1 (stereo not drawn) | -7.68 | 9.64
11 | CNS(=O)(=O)c1cccc(C(C)NCc2ccccc2)c1 (stereo not drawn) | -1.42 | -14.4
12 | CC(NC(=O)CCn1cncn1)c1nnc2n1CCCCC2 (stereo not drawn) | -0.486 | -13.7
13 | Cc1nn(C)c(C)c1C1CCCN1C(=O)CCNc1ncccn1 (stereo not drawn) | 6.63 | 13.4
14 | CCCNC(=O)c1cc2c(c3ccccc3n2C)n1C(=O)N(C)C | 2.3 | -2.9
15 | CN(Cc1cnn(C)c1)C(=O)c1ccc(=O)n(C)n1 | -3.08 | -8.81
16 | CCN(c1ccc(C(=O)N2CCCC(C)C2)cc1)S(=O)(=O)CC (stereo not drawn) | -3.34 | -10.8
17 | CC(C)Sc1ncccc1C(=O)NCc1ccc(CS(C)(=O)=O)cc1 | -3.16 | 13.1
18 | CC(CN1CCN(C)CC1)NC(=O)c1cc(Cl)c2c(c1)OCO2 (stereo not drawn) | 3.29 | -0.562
19 | Cc1ccc(C(=O)N2CCN(CCc3cccs3)CC2)c(=O)[nH]1 | -1.83 | -29.5
